SMILES strings stand for the structures. The whole screen tested about 360,000 compounds, of which about 1,100 (0.31%) were called active. The sample holds actives, similar compounds and a random draw of the others, so the mix is not that of the screen. No stated cut-off is given here; in the data, active means activity change below about -30%; inactive means the rest.
On the % scale 0 is the no-effect control and ±100 the full control effect.

In this assay the test system is cytosolic chaperonin (CCT/TRiC complex). As to the kind of experiment: High-Throughput Screening for Modulators of Cytosolic Chaperonin Activity. The note with it: purified chaperonin ATPase assay, HTRF ADP detection, 30 min; active compounds read low. The text has this:
The eukaryotic chaperonin named TRiC (for TCP-1 ring complex), also called CCT (for chaperonin containing TCP1), is an essential and conserved chaperone required for the folding and activation of 10-15% of the proteins encoded by the human genome. […] Despite its central role in cellular folding, little is known about TRiC mechanism and mode of substrate binding. Currently, no specific TRiC inhibitors are available. Given the early promise of other chaperone-directed inhibitors as cancer therapeutics (e.g. HSP90 inhibitors), inhibitors of TRiC activity may also selectively target transformed cells and have potential use as therapeutics for cancer.
To this end, a miniaturized assay was developed to screen against the Molecular Libraries Small Molecule Repository (MLSMR).
NIH Chemical Genomics Center [NCGC]
NIH Molecular Libraries Probe Centers Network [MLPCN]
Assay Submitter (PI): Judith Frydman, Stanford University
1.5 uL/well TRiC enzyme suspended in buffer (30 mM TRIS pH7.4, 100 mM KCl, 5 mM MgCl2, 1 mM DTT) was added with BioRAPTR FRD dispenser at 40 nM or 20 nM (based on the enzymatic activity of used batches) final concentration to a white solid bottom medium binding 1536-well plate (Greiner Bio-One, Monroe, NC), and quickly spanned down. 23 nl/well of compound solutions in DMSO were added with a pintool transfer (Kalypsis, San Diego, CA) at a single 76 uM final concentration. Next, 1.5 µl/well ATP was dispensed with BioraptR at 10 uM final concentration after which the plates were incubated at 37 deg C for 30 min. HTRF(R) Transcreener(R) ADP (Cisbio US, Bedford, MA) detection reagents were prepared accordingly to the protocol and dispensed into the plate (1.5 uL/well each), incubated for 30 min at ambient temperature. Then, the plates were read using Envision reader with excitation at 330nm and emission at 615nm (Eu(3)-Cryptate donor signal) and 665nm (d2 acceptor signal). The ratio of […] was calculated for each well.
In the case of `Nc1ccc([N+](=O)[O-])cc1`, the activity change is -35.1% (active). As for `COc1ccc(CCn2c(O)c(C=NC3CC3)c(=O)[nH]c2=O)cc1OC`, the figure is -0.86% (inactive). Take `Cc1ccc(Cn2nnnc2CN2CCC(n3nnc4ccccc43)CC2)cc1`: the activity change was -0.0525% (inactive). On to `O=C1NC(=O)C(Cc2ccccc2)C(=O)N1`, for which the activity change is -0.218% (inactive). For `O=C1NC(=O)C(C/C=C/c2ccccc2)C(=O)N1`, the activity change is -117% (active). As for `CCOC(=O)c1c(C)c(C(=O)N2CCC3(CC2)OCCO3)c(C)n1CC`, the figure is -3.47% (inactive). For `CC(=O)Cc1ccc(OC(C)C)cc1` the value was -4.19% (inactive); for `CSC1=NP(=S)(SC)N(C)c2nc3n(c21)CCC3` (stereo not given), -0.177% (inactive); for `COCCNC(=O)CN1C2CCC1CC(O)(c1cccnc1)C2` (stereo not given), 0.503% (inactive).

Consider `CC(C)(C)c1ccc(OC(=O)N2CCCCC2)cc1`, for which the activity change was -0.84% (inactive).

Values taken from PubChem BioAssay AID651819 (National Center for Advancing Translational Sciences (NCATS), 2012).
